Test [1] is described as follows: qHTS for Inhibitors of the Functional Ribonucleoprotein Complex (vRNP) of Lassa (LASV) Arenavirus: LASV Primary Screen - GLuc reporter signal (AID 1347082; calls by dose curve; tested in HEK293 reporter line; further: nearly all actives have a fitted effect of over 60% in size).
A short description of test [2]: qHTS for Inhibitors of the Functional Ribonucleoprotein Complex (vRNP) of Lassa (LASV) Arenavirus: Viability assay - alamar blue signal for LASV Primary Screen (AID 1347083; calls by dose curve; tested in HEK293 reporter line; further: nearly all actives have a fitted effect of over 80% in size). (In general: In qHTS, concentration-response curves come from the screen itself.)
Test [3] in a line: qHTS for Inhibitors of the Functional Ribonucleoprotein Complex (vRNP) of Lymphocytic Choriomeningitis Arenaviruses (LCMV): Viability assay - alamar blue signal for LCMV Primary Screen (AID 1347085; calls by dose curve; tested in HEK293 reporter line; further: nearly all actives have a fitted effect of over 80% in size).
For test [4], the target named is Nucleoprotein (Lymphocytic choriomeningitis virus (strain Armstrong)) (UniProt P09992). Briefly: qHTS for Inhibitors of the Functional Ribonucleoprotein Complex (vRNP) of Lymphocytic Choriomeningitis Arenaviruses (LCMV): LCMV Primary Screen - GLuc reporter signal (AID 1347086). Further: nearly all actives have a fitted effect of over 70% in size.

Each structure is given as a SMILES string. Records with an inconclusive call do not appear. Calls of active or inactive are those of the source. Unless noted, the call rests on the fitted dose curve.
Potency means the concentration at half of the fitted maximal effect.

Nucleoprotein (Lymphocytic choriomeningitis virus (strain Armstrong)), sequence (P09992 whole entry, looked up): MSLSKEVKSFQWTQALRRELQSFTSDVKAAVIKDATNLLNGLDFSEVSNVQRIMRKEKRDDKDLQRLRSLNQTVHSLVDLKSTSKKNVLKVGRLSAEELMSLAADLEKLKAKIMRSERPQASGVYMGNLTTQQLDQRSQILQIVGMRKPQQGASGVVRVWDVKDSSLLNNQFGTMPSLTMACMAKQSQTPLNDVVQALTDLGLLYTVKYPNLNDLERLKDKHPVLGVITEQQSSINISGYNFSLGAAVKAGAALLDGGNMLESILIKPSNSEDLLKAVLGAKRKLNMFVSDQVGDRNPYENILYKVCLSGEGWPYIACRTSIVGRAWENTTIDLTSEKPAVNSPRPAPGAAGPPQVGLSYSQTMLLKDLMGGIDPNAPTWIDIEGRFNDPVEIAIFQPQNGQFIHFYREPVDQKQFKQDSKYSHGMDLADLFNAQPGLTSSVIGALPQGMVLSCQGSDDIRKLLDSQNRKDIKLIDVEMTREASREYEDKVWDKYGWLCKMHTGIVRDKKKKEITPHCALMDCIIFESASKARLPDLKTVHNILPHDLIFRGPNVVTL

As to `COc1ccc(-c2coc3cc(O[C@@H]4O[C@H](CO)[C@@H](O)[C@H](O)[C@H]4O)c(OC)cc3c2=O)cc1`, the Potency result in test [1], in test [2], in test [3] and in test [4] was “inactive” in each case.

Consider `N=C1SC(=Cc2ccc(-c3ccc4c(c3)C(=O)NC4=O)o2)C(=O)N1c1ccc(Br)cc1`, for which the Potency result in test [1], in test [2], in test [3] and in test [4] was “inactive” in each case.

In the case of `COc1ccc([C@@H]2CC(=O)c3c(O)cc(O[C@@H]4OC(CO[C@@H]5OC(C)[C@H](O)[C@@H](O)[C@H]5O)[C@@H](O)[C@H](O)[C@H]4O)cc3O2)cc1O` (some centres undefined), the Potency result in test [1], in test [2], in test [3] and in test [4] was “inactive” throughout.

Consider `CC(=O)OC[C@H]1O[C@@H](Oc2cc(O)cc3oc(-c4ccc(O)cc4)cc(=O)c23)[C@H](O[C@@H]2O[C@@H](C)[C@H](O)[C@@H](O)[C@H]2O)[C@@H](O)[C@@H]1O`, for which the Potency result in test [1], in test [2], in test [3] and in test [4] was “inactive” throughout.

As for `CCCCCCCCCCCCOC(C)=O`, the Potency entry in test [1], in test [2], in test [3] and in test [4] was “inactive” throughout.

Regarding `C[N+](C)(C)C[C@H](O)CC(=O)[O-]`, the Potency entry in test [1], in test [2], in test [3] and in test [4] was “inactive” throughout.

Take `C/C(=C/C=C/[C@@H](C)C(=O)O)[C@H]1CN[C@H](C(=O)O)[C@H]1CC(=O)O`: the Potency result in test [1], in test [2], in test [3] and in test [4] was “inactive” each time.

`COc1cc(OC)cc(-c2ccc3ncc4ccc(=O)n(-c5ccc(N6CCNCC6)c(C(F)(F)F)c5)c4c3c2)c1`: the Potency in test [1] is 10.9 µM (active); in test [2], 6.85 µM (active); in test [3], 1.93 µM (active); in test [4], 3.06 µM (active).

For the compound `CC1=CC=C(C(C)C)CC1`, the Potency entry in test [1], in test [2], in test [3] and in test [4] was “inactive” in each case.

Turning to `O=C1C=C(O)c2cccc(O)c2C1=O`, the Potency entry in test [1], in test [2], in test [3] and in test [4] was “inactive” in each case.

For the compound `COC(=O)C(O)C(O)(CCC(C)C)C(=O)OC1C(OC)=CC23CCCN2CCc2cc4c(cc2C13)OCO4` (centres undefined), the Potency result in test [1], in test [2], in test [3] and in test [4] was “inactive” each time.

With `COc1cc2c(OC(C)=O)c3c(c(-c4ccc5c(c4)OCO5)c2cc1OC)C(=O)OC3`, the Potency entry in test [1], in test [2], in test [3] and in test [4] was “inactive” each time.

On to `Cc1[nH]c(C=C2C(=O)Nc3ccccc32)c(C)c1CCC(=O)O`, for which the Potency entry in test [1] is “inactive”. Moreover, the Potency in test [2] was 10.9 µM (active); in test [3], 21.7 µM (active); in test [4], 34.3 µM (active).

As to `CC(C)(OC1OC(CO)C(O)C(O)C1O)[C@H]1Oc2ccc3ccc(=O)oc3c2[C@H]1O` (some centres undefined), the Potency entry in test [1], in test [2], in test [3] and in test [4] was “inactive” throughout.

`COC1[C@@H](O[C@@H]2O[C@H](C)[C@@H](O[C@H]3C[C@@](C)(O)[C@H](OC(=O)CC(C)C)[C@H](C)O3)[C@H](N(C)C)[C@H]2O)[C@@H](CC=O)C[C@@H](C)[C@@H](O)/C=C/C=C/C[C@@H](C)OC(=O)C[C@H]1OC(C)=O` (some centres undefined): the Potency result in test [1], in test [2], in test [3] and in test [4] was “inactive” each time.

Consider `C[C@H]1C[C@@H]2[C@@H]([C@@H](O)C[C@@]3(C)[C@H]2CC[C@]3(O)C(=O)CO)[C@@]2(C)C=CC(=O)C=C12`, for which the Potency result in test [1], in test [2], in test [3] and in test [4] was “inactive” throughout.

As for `C[C@@H]1NC(=O)N[C@@H]1CCCCCC(=O)O`, the Potency entry in test [1], in test [2], in test [3] and in test [4] was “inactive” in each case.

For the compound `CC(=O)O[C@@H]1[C@H]2CC[C@@H]3[C@]1(C[C@@H](OC(C)=O)[C@@]1(O)C([C@@H]4O[C@@H]4C1(C)C)[C@]3(C)O)C[C@@]2(C)O` (some centres undefined), the Potency result in test [1], in test [2], in test [3] and in test [4] was “inactive” in each case.

As for `CC(=O)OC[C@@]12C(=O)[C@@H](O)[C@@H](C)[C@]3(C[C@@H](c4ccoc4)O[C@@H]3OC(C)=O)[C@H]1CCC[C@]21CO1`, the Potency entry in test [1], in test [2], in test [3] and in test [4] was “inactive” each time.

`Cc1cc(=O)oc2cc3c(cc12)OCO3`: the Potency result in test [1], in test [2], in test [3] and in test [4] was “inactive” each time.

For `C=CCc1c(OC)ccc2ccc(=O)oc12`, the Potency entry in test [1], in test [2], in test [3] and in test [4] was “inactive” in each case.

In the case of `C[C@H]1CC[C@@H]2[C@@H](C)[C@H]3C(C[C@H]4C5CC[C@H]6C[C@@H](O)CC[C@]6(C)C5CC[C@]34C)N2C1` (some centres undefined), the Potency entry in test [1], in test [2], in test [3] and in test [4] was “inactive” in each case.

Turning to `COc1cc(C(=O)OC2CC3CCC2(C)C3(C)C)ccc1OC(C)=O` (centres undefined), the Potency result in test [1], in test [2], in test [3] and in test [4] was “inactive” each time.

As to `O=C(NCO)c1cccnc1`, the Potency entry in test [1], in test [2], in test [3] and in test [4] was “inactive” in each case.

With `COc1ccc([C@@H]2[C@@H](O)[C@H](O)[C@@H](C)N2C)cc1OC`, the Potency result in test [1], in test [2], in test [3] and in test [4] was “inactive” each time.

Consider `CC1=CCC[C@@H]2[C@@](C)(CC/C(C)=C/C(=O)O)[C@H](C)CC[C@@]12C`, for which the Potency entry in test [1], in test [2], in test [3] and in test [4] was “inactive” throughout.

For the compound `CCCCCCCCCCCC`, the Potency entry in test [1], in test [2], in test [3] and in test [4] was “inactive” throughout.

With `Cc1[nH]c(C=C2C(=O)Nc3ccc(S(=O)(=O)N(C)c4cccc(Cl)c4)cc32)c(C)c1C(=O)N1CCN(C)CC1`, the Potency entry in test [1], in test [2], in test [3] and in test [4] was “inactive” in each case.

As for `COc1ccc([C@H]2c3cc(OC)c(OC)cc3C[C@@H](C)[C@@H]2C)cc1OC`, the Potency entry in test [1], in test [2], in test [3] and in test [4] was “inactive” in each case.

For `N[C@@H](CCCCNC(=O)CCCC[C@@H]1SC[C@H]2NC(=O)N[C@H]12)C(=O)O`, the Potency result in test [1], in test [2], in test [3] and in test [4] was “inactive” each time.

Regarding `O=c1cc(-c2ccccc2)c2c(O)cc(O)cc2o1`, the Potency result in test [1], in test [2], in test [3] and in test [4] was “inactive” throughout.
